About 3,800 (1.2%) of roughly 310,000 compounds were called active.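 The calls were made as follows: active = ratio B-score over 3 SD below the library mean, with starting fluorescence within 5 SD of its mean; inactive = the rest, inconclusive results apart.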 Shown is part of a subset that was picked to be rich in actives.
Molecular target: Potassium channel subfamily K member 9 (Homo sapiens) (UniProt Q9NPC2)
Experiment: KCNK9 potassium channel inhibitors, primary screen, HEK293 cells, thallium flux (AID 488922);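 as to B-score: negative B-score means less thallium flux so channel inhibition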
Settings: HEK293 KCNK9, FluxOR thallium flux fluorescence, at 10 µM; hits give low values

Sequence of Potassium channel subfamily K member 9 (Homo sapiens) (Q9NPC2 whole entry, looked up): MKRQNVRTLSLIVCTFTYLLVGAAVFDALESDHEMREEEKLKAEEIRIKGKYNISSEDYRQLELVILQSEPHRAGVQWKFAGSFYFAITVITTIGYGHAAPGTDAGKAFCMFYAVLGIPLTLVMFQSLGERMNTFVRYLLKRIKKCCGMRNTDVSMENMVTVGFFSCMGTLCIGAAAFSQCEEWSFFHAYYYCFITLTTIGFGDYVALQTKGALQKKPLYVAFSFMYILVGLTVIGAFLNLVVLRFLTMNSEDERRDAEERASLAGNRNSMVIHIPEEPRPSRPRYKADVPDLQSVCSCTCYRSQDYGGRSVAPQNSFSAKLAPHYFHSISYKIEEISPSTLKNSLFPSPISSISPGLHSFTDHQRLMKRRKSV

Compound | B-score
CC1=NN(C(=O)Cc2ccc(C)cc2)C(O)(c2cccnc2)C1 (centres undefined) | inactive
Clc1ccc(COn2c(-c3ccc(Cl)cc3Cl)nc3ncccc32)cc1 | -10.6 (active)
CSc1cccc(NC(=S)N(Cc2ccccc2)Cc2ccccn2)c1 | inactive
O=C(CSc1ccccc1)Nc1cc(Cl)ccc1Oc1ccccc1 | -8.08 (active)
Cc1cc(C)n2nc(CNS(=O)(=O)c3c(F)c(F)c(F)c(F)c3F)nc2n1 | inactive
Cc1ccc(C2Nc3ccccc3C(=O)N2CCN2CCNC2=O)cc1 (centres undefined) | inactive
COc1ccc(CN(C)C(=O)CC(c2ccccc2)c2ccccc2)cc1 | inactive
COc1ccc(Cl)cc1NC(=O)COC(=O)C(CC(C)C)N1C(=O)C2CC=CCC2C1=O (centres undefined) | inactive
O=C(CC(NC(=O)c1ccccc1)c1ccccc1)Nc1ccc(F)c(F)c1 (centres undefined) | -10 (active)
COc1ccc2[nH]c(=O)c(CN(Cc3nnnn3CCc3ccccc3)CC3CCCO3)cc2c1 (centres undefined) | inactive
COn1c(-c2ccc(Cl)cc2Cl)nc2ncccc21 | inactive
CC[C@]1(c2ccccc2OC)C(=O)N(C(=O)OC)N1C(=O)OC | inactive
CCC[C@@H]1C[C@@]1(CCC)[C@@H](NC(=O)c1ccccc1)c1ccc(C(=O)OC)cc1 | inactive
O=C(CSc1ncn[nH]1)Nc1nc(-c2cccc([N+](=O)[O-])c2)cs1 | inactive
CCn1ccnc1CNC(=O)CC1C(=O)NCCN1Cc1ccc(F)cc1Cl (centres undefined) | inactive
CCOc1ncccc1C(=O)OCC(=O)NC1CC1 | inactive
COc1ccccc1N1CC(C(=O)Nc2nnc(SCC(=O)NCC3CCCO3)s2)CC1=O (centres undefined) | inactive
O=C(/C=C/c1cccc([N+](=O)[O-])c1)N1CCN(Cc2ccccc2)CC1 | inactive
Cc1ccc(C2=NN(C)c3nc4ccccc4n3C2)cc1 | -8.17 (active)
CCCC(C(=O)n1nc(C)cc1C)C(NS(=O)(=O)c1ccc(C)cc1)c1ccccc1 (centres undefined) | inactive
CCC(c1nnnn1Cc1ccco1)N(CCc1ccccc1)Cc1cc2cccc(C)c2[nH]c1=O (centres undefined) | -8.62 (active)
O=C(COc1ccc(Cl)cc1Cl)NCCCNC(=O)c1cnccn1 | inactive
COC(=O)C1C(=O)NCC1c1ccc(C)cc1 (centres undefined) | inactive

Compound | B-score
C[C@@H]1O[C@@H](OC[C@H]2O[C@@H](Oc3c(-c4ccc(O)cc4)oc4cc(O)cc(O)c4c3=O)[C@H](O)[C@@H](O)[C@@H]2O)[C@H](O)[C@H](O)[C@H]1O | inactive
O=S(=O)(Cc1noc(-c2ccc(OC(F)(F)F)cc2)n1)c1ccc(F)cc1 | inactive
Cc1ccc(NC(=O)c2cc3ccccc3o2)cc1 | inactive
Cc1ccc(C2CC(=O)NC(SCC(=O)OCc3ccccc3)=C2C#N)o1 (centres undefined) | inactive
OC(c1ccc(Cl)cc1)C(CN1CCOCC1)c1ccccc1 (centres undefined) | inactive
CCCCN(C(=O)COc1ccc(NC(C)=O)cc1)C1CCS(=O)(=O)C1 (centres undefined) | inactive
O=C(c1ccc(F)cc1)N1CCC(C(=O)N2CCN(S(=O)(=O)c3ccccc3Br)CC2)CC1 | inactive
COc1cccc(CNc2nc(C(F)(F)F)nc3ccccc23)c1 | -8.03 (active)
CC(C)Cn1c(N)c(C(=O)COC(=O)CN2C(=O)C3CC=CCC3C2=O)c(=O)n(C)c1=O (centres undefined) | inactive
CCN(CC)C(=O)CC1(c2ccccc2OC)CCOC(C(C)C)C1 (centres undefined) | -8.7 (active)
O=C(c1cc2sccc2n1Cc1ccc(F)cc1)N1CCc2ccccc21 | inactive
Cc1cc(C)cc(C(=O)N2CCN=C2SCc2ccc([N+](=O)[O-])cc2)c1 | -7.18 (active)
Cc1ccc(S(=O)(=O)N(CCCN(C)C)Cc2ccc3c(c2)OCO3)cc1 | inactive
CCc1nc(SCC(=O)NNC(=O)c2ccc(C)cc2)c2ccccc2n1 | inactive
O=C(Nc1cc(Cl)cc(Cl)c1)C(NCCCO)c1ccccc1 (centres undefined) | -8.3 (active)
Cc1c(NC(=O)c2cc(-c3ccc(Cl)s3)nc3ccccc23)c(=O)n(-c2ccccc2)n1C | inactive
CN(c1ccccc1)S(=O)(=O)c1cccc(NC(=O)Cc2c(F)cccc2Cl)c1 | -15.5 (active)
COc1ccc(C)cc1NC(=O)Nc1ccccc1SC | inactive
COc1ccc(OC)c(-c2csc(-c3cccs3)n2)c1 | -11.7 (active)
O=C(/C=C/c1ccc(N2CCOCC2)cc1)c1ccccc1 | inactive
CCN(C(=O)c1ccc(Br)cc1)c1ccccc1 | inactive
CN(C)c1ccc(/C=N\S(=O)(=O)c2ccccc2)cc1 | inactive
C=CCn1c(SCC(=O)NC)nnc1C12CC3CC(CC(C3)C1)C2 | inactive

Compound | B-score
CC(C)CNC(=O)C(=O)NCC(c1ccc2c(c1)OCO2)N1CCOCC1 (centres undefined) | inactive
CCc1ccccc1NC(=S)Nc1cc(OC)c(NC(=O)C(C)C)cc1OC | inactive
Cc1cs/c(=N\N=C\c2ccc(O)cc2)n1Cc1ccco1 | -6.66 (active)
N#CCOc1ccc(C2=NO[C@@H]3[C@@H]4C[C@@H]([C@H]5C(=O)N(c6ccc7c(c6)OCO7)C(=O)[C@@H]45)[C@H]23)cc1 | inactive
Cc1ccc(S(=O)(=O)Cc2cc(-c3ccc(Cl)cc3)no2)cc1 | inactive
COc1cc(NC(=O)Nc2ccc(C)cc2)cc([N+](=O)[O-])c1 | inactive
CCOC(=O)N1CCN(C(=O)c2ccc3c(c2)N(Cc2ccc(C)cc2)CCS3)CC1 | inactive
O=C(Nc1ccccc1-c1ccccc1)c1ccccc1[N+](=O)[O-] | inactive
Cc1ccc2nc(COc3ccc(N(C)S(=O)(=O)c4ccccc4)cc3)cc(=O)n2c1 | inactive
O=C(CCSCCc1ccccn1)Nc1nccs1 | inactive
CCc1noc(C)c1C(=O)Nc1nc(-c2ccccc2)cs1 | inactive
COc1ccc(OCC(=O)Nc2ccc(NC(=O)c3ccco3)c(C)c2)cc1 | inactive
Cc1ccc(S(=O)(=O)N(CC(=O)Nc2cccnc2)c2ccc(Br)cc2)cc1 | inactive
O=c1[nH]c(/C=C/c2cccc(Br)c2)nc2ccccc12 | inactive
Cc1cc(Cl)ccc1C(=O)C1CCCN(C(=O)CCN2CCCO2)C1 (centres undefined) | inactive
Cc1[nH]nc(SCC(=O)NCC(C)C)c1[N+](=O)[O-] | inactive
CCN(CC)CCNC(=O)c1ccc(NC(=O)c2c(F)cccc2Cl)cc1 | inactive
CC(C)CCNC(=O)C(C)N(C(=O)Cn1nnc(-c2ccc(F)cc2)n1)C1CCCC1 (centres undefined) | -8.61 (active)
COc1ccc(CCNC(=O)c2ccccc2OCc2ccccc2)cc1 | -8.98 (active)
Cc1ccc2nc(C)c3c(c2c1)N(c1ccccc1)CC3 | inactive
CCN(CC)CC1(O)CCN(C(=O)c2ccc(Cl)c(Cl)c2)CC1 | inactive
CC1CCCC(NC(=O)c2cccc(N3CCCC3=O)c2)C1C (centres undefined) | inactive
Cn1c(C(=O)OC(C(=O)NC2CCCCC2)c2ccccn2)cc2sccc21 (centres undefined) | inactive

Source: PubChem BioAssay AID488922 (Johns Hopkins Ion Channel Center, 2010)
